From PubChem BioAssay (Tox21) come the findings set out here.

The target in assay [1] is Retinoic acid receptor RXR-alpha (Homo sapiens) (UniProt P19793). The experiment in a line: qHTS assay to identify small molecule agonists of the RXR signaling pathway (AID 1159527; calls by dose curve; further: nearly all actives have a fitted effect of over 35% in size; further: potency means the concentration at half of the fitted maximal effect). In short, it runs like this: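 Agonist-mode beta-lactamase reporter assay: HEK 293T RXR-alpha-UAS-bla cells treated 16 hr at 37 C with compounds, 9-cis retinoic acid as positive control. LiveBLAzer FRET substrate, 405 nm excitation, 460/530 nm emission.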

Assay [2] is described as follows: qHTS assay to identify small molecule antagonists of the retinoid acid receptor (RAR) signaling pathway - cell viability counter screen (AID 1159551). Further: nearly all actives have a fitted effect of over 35% in size. In short, it runs like this:
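ATP-based viability, C3RL4 cells, 6 h at 37 C with 1 uM final retinol co-added after compound; luminescence read 30 min post CellTiter-Glo, RT.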

Assay [3] in a line: qHTS assay to identify small molecule antagonists of the retinoic acid receptor (RAR) signaling pathway (AID 1159552; further: nearly all actives have a fitted effect of over 50% in size; further: potency means the concentration at half of the fitted maximal effect). The gist of the method:
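Luminescent RARE reporter read-out in C3RL4 cells: 6 hr co-treatment at 37 C of test compounds with retinol at 1 uM final. Cells plated overnight beforehand; luciferase reagent incubated 30 min at room temperature before reading.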
(In qHTS, concentration-response curves come from the screen itself.)

The nature of assay [4]: qHTS assay to identify small molecule agonists of the retinoic acid receptor (RAR) signaling pathway (AID 1159553). Further: potency means the concentration at half of the fitted maximal effect. In short, it runs like this: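 Quantitative high-throughput format: the Tox21 10K library was tested on C3RL4 RARE-luciferase cells for 6 hr at 37 C and 5% CO2, with luminescence measured after a 30 min room-temperature reagent step.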
Assay [5] is described as follows: qHTS assay to identify small molecule antagonists of the estrogen related receptor (ERR) signaling pathway from Tox21 library - cell viability counter screen (AID 1224834). Further: nearly all actives have a fitted effect of over 30% in size. The gist of the method:
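Compounds in DMSO were pinned onto ERR cells that had been incubated for 6 h, and the plates were held at 37 C for 17.5 h. CellTiter-Fluor reagent was then added and fluorescence was measured after 30 min.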

Assay [6] deals with Luciferin 4-monooxygenase (Photinus pyralis) (UniProt P08659). Briefly: qHTS assay to identify small molecule inhibitors of firefly luciferase (AID 1224835). Further: nearly all actives have a fitted effect of over 25% in size. Further: potency means the concentration at half of the fitted maximal effect. The gist of the method:
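Biochemical qHTS: compounds run as interplate titrations against purified firefly enzyme, with D-luciferin and ATP each at its KM concentration. Light output recorded by CCD imaging.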

The nature of assay [7]: qHTS assay to identify small molecule agonists of the constitutive androstane receptor (CAR) signaling pathway - cell viability counter screen (AID 1224836). Further: series mostly up to about 92 µM; nearly all actives have a fitted effect of over 45% in size. In short, it runs like this:
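Cell viability multiplexed with the CAR agonist screen: CellTiter-Fluor fluorescence after 23 hr at 37 C. HepG2-CYP2B6-hCAR cells got compounds at 15 concentrations with PK11195 at 0.75 uM final.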

The nature of assay [8]: qHTS assay to identify small molecule antagonists of the constitutive androstane receptor (CAR) signaling pathway - cell viability counter screen (AID 1224837). Further: series mostly up to about 92 µM; nearly all actives have a fitted effect of over 45% in size. The gist of the method: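 Cells are seeded, rested 4 hr at 37 C/5% CO2, dosed with compound (15-point series) and 50 nM CITCO, incubated a further 23 hr, and then CellTiter-Fluor reagent is added before fluorescence is read. The line is HepG2 with stable hCAR and CYP2B6-2.2kb.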

Assay [9] addresses Nuclear receptor subfamily 1 group I member 3 (Homo sapiens) (UniProt Q14994). The experiment in a line: qHTS assay to identify small molecule antagonists of the constitutive androstane receptor (CAR) signaling pathway (AID 1224838).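 Further: HepG2 cells stably expressing hCAR with CYP2B6 luciferase reporter stimulated by CITCO; nearly all actives have a fitted effect of over 40% in size.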 In short, it runs like this:
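Luminescence from a CYP2B6-2.2kb promoter reporter in hCAR-expressing HepG2 cells reflects CAR signaling. Cells received compounds at 15 concentrations and 50 nM CITCO (final), then incubated 24 h at 37 C/5% CO2.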

For assay [10] the target is unchanged. The experiment in a line: qHTS assay to identify small molecule agonists of the constitutive androstane receptor (CAR) signaling pathway (AID 1224839). Further: nearly all actives have a fitted effect of over 15% in size. Further: potency means the concentration at half of the fitted maximal effect. The gist of the method: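 Luminescent ONE-Glo read-out after 24 hr, 37 C exposure of double-stable HepG2-CYP2B6-hCAR reporter cells to a 15-point compound series, in the presence of 0.75 uM PK11195 (final).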

Assay [11] can be described thus: qHTS assay to identify small molecule antagonists of the estrogen related receptor signaling pathway with the pleiotropic PPARgamma coactivator (PGC) from Tox21 10K library - cell viability counter screen (AID 1224840; active means well fitted cell-killing curve with a large enough effect in the repeat runs, not every such curve was filed as active; further: nearly all actives have a fitted effect of over 40% in size). The gist of the method: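 Cell viability is measured by CellTiter-Fluor fluorescence in PGC/ERR cells that receive compounds after a 6-hour attachment period and are then incubated 17.5 hours at 37 C.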

Assay [12] is described as follows: qHTS assay to identify small molecule antagonists of the estrogen related receptor signaling pathway with the pleiotropic PPARgamma coactivator (PGC) from Tox21 10K library (AID 1224841; call rule not given here; further: series mostly up to about 92 µM; actives are mostly falling curves and most rising ones were filed inactive; nearly all actives have a fitted effect of over 50% in size). In short, it runs like this: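 Cells stably carrying the PGC/ERR reporter, seeded at 2,000 per well, received pin-transferred compounds 6 h post-plating. Exposure lasted 18 h at 37 C. Signal: One-Glo luminescence.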

Assay [13] in a line: qHTS assay to identify small molecule agonists of the RXR signaling pathway - cell viability counter screen (AID 1159529). Further: series mostly up to about 77 µM; nearly all actives have a fitted effect of over 50% in size. In short, it runs like this: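 CellTiter-Glo luminescence gave viability in the wells also read for beta-lactamase. Cells (RXR-alpha-UAS-bla HEK 293T, 2% charcoal-stripped FBS medium) had 5 hr plating, then 16 hr compound exposure at 37 C; tetraoctyl ammonium bromide served as positive control.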

Inconclusive results are not listed. A number with no mark means an inactive call. Active and inactive are the calls of the source. Unless noted, the call rests on the fitted dose curve; in most records, active means well fitted curve in the direction sought with a large enough effect in the repeat runs; inconclusive means weak or mixed curves; inactive means no such curve, though single readings can be large; an effect the other way counts as inactive or inconclusive.

Sequence of Luciferin 4-monooxygenase (Photinus pyralis) (P08659 whole entry, looked up): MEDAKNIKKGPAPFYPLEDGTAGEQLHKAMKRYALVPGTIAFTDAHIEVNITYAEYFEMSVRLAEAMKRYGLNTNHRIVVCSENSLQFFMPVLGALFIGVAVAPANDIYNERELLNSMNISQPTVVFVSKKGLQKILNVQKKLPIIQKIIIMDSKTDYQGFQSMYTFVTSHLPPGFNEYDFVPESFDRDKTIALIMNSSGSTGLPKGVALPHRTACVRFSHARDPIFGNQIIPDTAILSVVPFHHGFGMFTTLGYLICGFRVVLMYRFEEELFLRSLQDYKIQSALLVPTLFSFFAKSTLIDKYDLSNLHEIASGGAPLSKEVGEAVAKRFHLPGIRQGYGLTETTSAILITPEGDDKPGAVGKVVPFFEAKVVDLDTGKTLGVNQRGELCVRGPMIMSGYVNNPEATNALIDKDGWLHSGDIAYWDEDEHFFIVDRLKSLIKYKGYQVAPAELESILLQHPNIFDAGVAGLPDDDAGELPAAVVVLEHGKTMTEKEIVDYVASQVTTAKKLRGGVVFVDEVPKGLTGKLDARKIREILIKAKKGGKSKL
Sequence of Nuclear receptor subfamily 1 group I member 3 (Homo sapiens) (Q14994 whole entry, looked up): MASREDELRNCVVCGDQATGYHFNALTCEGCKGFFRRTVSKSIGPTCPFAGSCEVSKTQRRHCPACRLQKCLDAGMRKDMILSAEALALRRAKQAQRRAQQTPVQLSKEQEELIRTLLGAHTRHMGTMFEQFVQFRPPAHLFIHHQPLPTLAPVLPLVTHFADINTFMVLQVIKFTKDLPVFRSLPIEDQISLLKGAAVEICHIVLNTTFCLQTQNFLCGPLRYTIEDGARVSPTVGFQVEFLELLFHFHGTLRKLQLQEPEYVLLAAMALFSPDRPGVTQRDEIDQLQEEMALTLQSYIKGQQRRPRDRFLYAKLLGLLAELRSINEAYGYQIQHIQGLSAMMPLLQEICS
Sequence of Retinoic acid receptor RXR-alpha (Homo sapiens) (P19793 whole entry, looked up): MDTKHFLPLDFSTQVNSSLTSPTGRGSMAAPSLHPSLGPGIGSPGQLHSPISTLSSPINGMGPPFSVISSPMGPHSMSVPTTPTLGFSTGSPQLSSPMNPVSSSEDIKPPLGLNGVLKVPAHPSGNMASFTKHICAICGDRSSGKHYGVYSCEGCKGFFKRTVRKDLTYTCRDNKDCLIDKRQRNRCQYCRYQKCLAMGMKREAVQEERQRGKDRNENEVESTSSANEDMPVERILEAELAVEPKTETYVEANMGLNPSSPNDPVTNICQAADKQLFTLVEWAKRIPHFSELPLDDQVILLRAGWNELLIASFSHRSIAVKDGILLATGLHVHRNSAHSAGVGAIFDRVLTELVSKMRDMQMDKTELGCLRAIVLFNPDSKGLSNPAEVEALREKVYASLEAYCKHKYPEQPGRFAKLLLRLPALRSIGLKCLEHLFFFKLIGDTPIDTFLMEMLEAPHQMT

Take `COc1ccc(N=[N+]([O-])c2ccc(OC)cc2)cc1`: the Potency result in assay [1], in assay [3], in assay [5] and in assay [9] was “inactive” throughout. The outcome in assay [2], in [7], in assay [8] and in assay [11] was inactive. The Potency was 27 nM (active) in [4], 222 nM (active) in assay [6] and 762 nM (active) in assay [10].

As to `CCCCCC[C@@H](CCC)C(=O)O`, the Potency result in assay [1], in assay [3], in assay [4], in assay [5], in assay [6] and in assay [9] was “inactive” in each case. Also, the Potency entry in assay [10] and in [12] was “inactive” each time. For the same compound, the outcome in assay [2], in assay [7], in [8] and in assay [11] was inactive.

`COCCOC(=O)CC#N`: the Potency result in [13], in assay [3], in assay [4], in assay [5], in assay [6] and in [9] was “inactive” each time. The Potency entry in assay [10] is “inactive”. Also, the compound was classed as inactive in assay [2], in assay [7], in [8] and in assay [11].

As to `O=C1CC2(CCCC2)CC(=O)N1`, the Potency result in assay [13], in assay [3], in assay [4], in assay [5], in [6] and in [9] was “inactive” in each case. In assay [10], the Potency result was “inactive”. Moreover, the compound was classed as inactive in assay [2], in [7], in [8] and in [11].

Turning to `CCCC(C)CO` (stereo not given), the Potency result in assay [13], in [3], in assay [4], in assay [5], in [6] and in assay [9] was “inactive” each time. In addition, in [10], the Potency entry is “inactive”. Further, the result in assay [2], in [7], in [8] and in assay [11] was inactive.

On to `Oc1cc(O)c2c(c1)O[C@H](c1ccc(O)c(O)c1)[C@H](O)C2`, for which the Potency result in assay [1], in assay [3], in [4], in assay [5] and in [6] was “inactive” throughout. Further, the compound was called inactive in assay [7], in [8] and in assay [11].

Regarding `O=C(O)Cc1cc(I)c(Oc2cc(I)c(O)c(I)c2)c(I)c1`, the results for the Potency in [1] and in assay [3] were 15200 nM (active) and 42400 nM (active), respectively. For the same compound, the outcome in assay [2], in assay [8] and in assay [11] was inactive. The Potency result in [4], in assay [5], in [9] and in assay [10] was “inactive” each time.

With `CCCCC1CCCCC(=O)O1` (stereo not given), the Potency result in assay [13], in assay [3], in [4], in assay [5], in assay [6] and in assay [9] was “inactive” in each case. Also, the Potency result in assay [10] and in assay [12] was “inactive” throughout. Moreover, the call in assay [2], in assay [7], in assay [8] and in [11] was inactive.

For the compound `Cc1ccccc1Br`, the Potency entry in [1], in assay [3], in [4], in [5], in assay [6] and in [9] was “inactive” throughout. For the same compound, the Potency entry in assay [10] and in assay [12] was “inactive” each time. The result in [2], in assay [7], in [8] and in assay [11] was inactive.

For the compound `CC(C)c1cccc(C(C)C)c1N`, the Potency result in [1], in [3], in assay [4], in assay [5], in assay [6] and in assay [9] was “inactive” each time. For the same compound, the Potency entry in [10] and in assay [12] was “inactive” throughout. In addition, the compound was called inactive in assay [7], in assay [8] and in assay [11].

Turning to `Cc1nc(-c2ccc(OCC(C)C)c(C#N)c2)sc1C(=O)O`, the Potency entry in [13], in assay [3], in assay [5], in assay [9] and in [12] was “inactive” in each case. The compound was called inactive in [2], in assay [7], in assay [8] and in [11]. Moreover, the Potency is 94.4 nM (active) in [4], 309 nM (active) in assay [6] and 75 nM (active) in assay [10].
